We go through 8 compounds from PubChem BioAssay (Tox21).

Molecules are shown by their SMILES. Where “and” joins values, the source holds several entries; their conditions need not be identical. Equal entries are not always repeated. Results filed as inconclusive are left out. A structure can be active in one record and inactive in another. Calls of active or inactive are those of the source. Unless noted, calls come from the whole dose curve.

Test [1] in a line: Nuclear factor erythroid 2-related factor 2/antioxidant responsive element (Nrf2/ARE) small molecule agonists: qHTS cell viability counter screen in human keratinocytes (AID 1919968; active = well fitted curve in the direction sought with a large enough effect in the repeat runs; an effect the other way counts as inactive or inconclusive; note: nearly all actives have a fitted effect of over 55% in size; note: potency is the fitted concentration of half-maximal effect). In short, it runs like this:
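In human HaCaT keratinocytes stably expressing an ARE-driven luciferase, compound exposure lasted 23 h at 37 C under 5% CO2. Viable cells are quantified with a protease-based fluorogenic reagent (CellTiter-Fluor) read 1 h after addition.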
For orientation: Quantitative high-throughput screening tests each substance at several concentrations.

The nature of test [2]: Nuclear factor erythroid 2-related factor 2/antioxidant responsive element (Nrf2/ARE) small molecule agonists: luciferase reporter gene qHTS assay in human keratinocytes (AID 1919969). Note: nearly all actives have a fitted effect of over 35% in size. Note: potency is the fitted concentration of half-maximal effect. Background: Reporter assays use an easily measured gene product as a stand-in for the process of interest.
For test [3], the target named is Gonadotropin-releasing hormone receptor (Homo sapiens) (UniProt P30968). The test is described as follows: Human gonadotropin-releasing hormone receptor (GnRHR) small molecule agonists, calcium flux assay in GnRHR-HEK293 cells (AID 1920063). Note: nearly all actives have a fitted effect of over 35% in size. In short, it runs like this:
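Intracellular calcium rise is the read-out: engineered human GnRHR HEK293 cells, dye-loaded, are exposed to DMSO-dissolved compounds and fluorescence at Ex/Em 480/540 is tracked for 3 min.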
Background: Calcium flux is commonly read through the fluorescence of an indicator in the cells.

In test [4] the target is KiSS-1 receptor (Homo sapiens) (UniProt Q969F8). Put plainly: Human kisspeptin (KISS1R) small molecule agonists, calcium flux assay in KISS1R-HEK293 cells (AID 1920064; active = well fitted curve in the direction sought with a large enough effect in the repeat runs; an effect the other way counts as inactive or inconclusive). In short, it runs like this: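 Concentration-response testing used 15 concentrations in triplicate on human KISS1R-expressing HEK293 cells. Calcium-dependent fluorescence (Ex/Em 480/540) was followed kinetically for 3 min after compound transfer.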
Sequence of KiSS-1 receptor (Homo sapiens) (Q969F8 whole entry, looked up): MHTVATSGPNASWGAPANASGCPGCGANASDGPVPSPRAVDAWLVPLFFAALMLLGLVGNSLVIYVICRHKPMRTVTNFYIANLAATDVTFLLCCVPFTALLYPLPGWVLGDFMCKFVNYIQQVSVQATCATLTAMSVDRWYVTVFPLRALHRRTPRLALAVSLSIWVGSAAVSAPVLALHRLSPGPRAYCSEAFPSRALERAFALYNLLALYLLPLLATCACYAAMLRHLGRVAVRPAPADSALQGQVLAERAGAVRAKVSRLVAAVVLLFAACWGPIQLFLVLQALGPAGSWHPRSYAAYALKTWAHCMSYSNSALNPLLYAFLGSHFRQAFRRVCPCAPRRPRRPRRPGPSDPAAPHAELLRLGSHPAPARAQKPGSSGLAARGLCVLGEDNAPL

Test [5] can be described thus: G protein-coupled receptor (GPCR) small molecule agonists, calcium flux assay: HEK293 wild type cell line counter screen (AID 1920065). The method, boiled down:
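Fluorescence intensity signals activation. After overnight (18 h) culture and a 1 h calcium dye load at 37 C, compounds are added by pin tool and the plate read at 480/540 nm for 3 min in 1 s steps.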

Test [6] in a line: p53 small molecule agonists, cell-based qHTS assay with human liver microsomes: qHTS cell viability counter screen (AID 1963579). Note: nearly all actives have a fitted effect of over 45% in size. The method, boiled down:
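p53RE-bla cells, 4,000/well, dosed 5 hours after plating, with human liver microsomes (0.5 mg/mL final) plus NADPH (0.5 mg/mL final), 16 hours at 37 C. Viability read as CellTiter-Glo luminescence after 30 min at room temperature.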

A short description of test [7]: p53 small molecule agonists, cell-based qHTS assay with rat liver microsomes: qHTS cell viability counter screen (AID 1963580). Note: nearly all actives have a fitted effect of over 45% in size. Note: potency is the fitted concentration of half-maximal effect. The method, boiled down: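 Cytotoxicity counter screen: intracellular ATP measured by CellTiter-Glo luminescence in the same wells as the beta-lactamase reporter read, on HCT-116 p53RE-bla cells exposed 16 h at 37 C to compounds with rat liver microsomes and NADPH, each 0.5 mg/mL final.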

The target of test [8] is 5-hydroxytryptamine receptor 2A (Homo sapiens) (UniProt P28223). Put plainly: 5-hydroxytryptamine receptor 2A (HTR2A) small molecule antagonists, cell-based qHTS assay (AID 1963586). Note: nearly all actives have a fitted effect of over 45% in size. The method, boiled down: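 CHO cells stably expressing human HTR2A were plated for 18 h at 37 C, then loaded with calcium dye for 1 h. Compounds were preincubated 5 min at room temperature before DOI (4 nM solution) was added. Kinetic fluorescence was read for 3 min.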
Sequence of 5-hydroxytryptamine receptor 2A (Homo sapiens) (P28223 whole entry, looked up): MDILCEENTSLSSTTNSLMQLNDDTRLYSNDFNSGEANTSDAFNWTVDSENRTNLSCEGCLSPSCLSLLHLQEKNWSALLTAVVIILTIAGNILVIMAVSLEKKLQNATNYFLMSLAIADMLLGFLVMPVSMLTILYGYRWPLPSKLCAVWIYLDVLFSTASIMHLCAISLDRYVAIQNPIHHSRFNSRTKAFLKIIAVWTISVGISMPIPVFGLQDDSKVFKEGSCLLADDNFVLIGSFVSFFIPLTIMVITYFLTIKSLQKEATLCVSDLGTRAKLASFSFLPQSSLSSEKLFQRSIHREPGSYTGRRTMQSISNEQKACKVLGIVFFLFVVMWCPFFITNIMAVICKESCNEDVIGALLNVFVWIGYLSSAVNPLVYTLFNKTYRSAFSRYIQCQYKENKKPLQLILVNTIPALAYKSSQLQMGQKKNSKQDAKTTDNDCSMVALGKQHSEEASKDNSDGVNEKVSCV

The target is the same in test [9]. Put plainly: 5-hydroxytryptamine receptor 2A (HTR2A) small molecule agonists, cell-based qHTS assay (AID 1963587). Note: nearly all actives have a fitted effect of over 30% in size. In short, it runs like this:
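CHO cells stably expressing human HTR2A, plated 18 h, loaded with calcium dye 1 h at 37 C. Agonist mode: compounds added and intracellular calcium fluorescence recorded kinetically for 2 min at 1 sec intervals.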

Test [10] concerns the target Muscarinic acetylcholine receptor M1 (Homo sapiens) (UniProt P11229). Put plainly: Cholinergic receptor muscarinic 1 (CHRM1) small molecule antagonists, cell-based qHTS assay (AID 1963588). Note: nearly all actives have a fitted effect of over 40% in size. In short, it runs like this: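 Compounds were tested at 15 concentrations in three independent runs. Dye-loaded CHRM1-CHO cells were exposed 5 min at room temperature before stimulation by acetylcholine added at 50nM. Intracellular calcium was read kinetically on FDSS for 3 min.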

The target is the same in test [11]. The test is described as follows: Cholinergic receptor muscarinic 1 (CHRM1) small molecule agonists, cell-based qHTS assay (AID 1963589). Note: nearly all actives have a fitted effect of over 35% in size. The method, boiled down:
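Fluorescent calcium dye reports M1 activation in stably transfected CHO cells. Compounds, 15 concentrations, added after 1 h dye loading at 37 C; kinetic reading at 1 sec intervals.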

A short description of test [12]: cAMP Responsive Elements (CRE) small molecule agonists, cell-based qHTS assay (AID 1963590). The method, boiled down:
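Compound exposure lasted 3 h at 37 C/5% CO2 in CRE-bla HEK 293T cells grown in assay medium with 10% dialyzed FBS and 25 mM HEPES. Reporter signal came from LiveBLAzer B/G FRET substrate, 2 h, room temperature.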

The nature of test [13]: cAMP Responsive Elements (CRE) small molecule antagonists, cell-based qHTS assay (AID 1963591; active = well fitted inhibition curve with a large enough effect in the signal ratio in the repeat runs, not every such curve was filed as active; the % refers to the signal ratio). In short, it runs like this: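 Stimulation used NKH477 at a final 0.25 uM for 3 h in compound-treated CRE-bla HEK293T cells, seeded 18 h beforehand. Reporter activity was measured with LiveBLAzer B/G FRET substrate after 2 h at room temperature.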
The target in test [14] is Beta-2 adrenergic receptor (Homo sapiens) (UniProt P07550). The test is described as follows: Adrenergic beta2 receptor (ADRB2) small molecule antagonists, cell-based qHTS assay (AID 1963592). Note: series mostly up to about 92 µM; nearly all actives have a fitted effect of over 50% in size. The method, boiled down:
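Assay format: CHO-ADRB2 cells, 18-20hr seeding at 37C/5% CO2, then compound plus 1nM isoproterenol agonist mix for 0.5hr RT. Homogeneous time-resolved fluorescence cAMP detection after 1hr, expressed as 665/615 nm ratio.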

The target of test [15] is D(2) dopamine receptor (Homo sapiens) (UniProt P14416). The test is described as follows: Dopamine D2 receptor (DRD2) small molecule agonists, cell-based qHTS assay (AID 1963594). Note: nearly all actives have a fitted effect of over 35% in size. In short, it runs like this:
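HEK293 cells stably expressing human DRD2, pre-treated with PDE inhibitor Ro20-1724 (0.1 mM final) and compound 10 min at room temperature, then stimulated with NKH477 (200nM […]) for 30 min. cAMP read by HTRF (665/620 nm).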

The target is the same in test [16]. The test is described as follows: Dopamine D2 receptor (DRD2) small molecule antagonists, cell-based qHTS assay (AID 1963595; active = well fitted inhibition curve with a large enough effect in the signal ratio in the repeat runs, with a control signal flat; the % refers to the signal ratio). The method, boiled down:
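Antagonist mode in DRD2-HEK293 cells: after compound addition with 0.1 mM Ro20-1724, cells received quinpirole (12 nM) and NKH477 (200 nM) for 30 min at room temperature; HTRF cAMP read after 1 h detection.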

Test [17] in a line: p53 small molecule agonists, cell-based qHTS assay with rat liver microsomes (AID 1963578). In short, it runs like this: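 p53RE-bla cells, 4,000/well, pre-incubated 5 h, then given compounds plus rat liver microsomes (0.5 mg/mL final) and NADPH (0.5 mg/mL final). Incubation 16 h at 37 C; beta-lactamase reporter read by LiveBLAzer fluorescence after 2 h at room temperature.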

Test [18] is described as follows: p53 small molecule agonists, cell-based qHTS assay: qHTS cell viability counter screen (AID 1963581). Note: nearly all actives have a fitted effect of over 45% in size. The method, boiled down:
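Luminescence from CellTiter-Glo, reflecting ATP content, serves as the cytotoxicity measure; it is taken after the 2 h reporter substrate step in HCT-116 p53RE-bla cells dosed for 16 h at 37 C.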

The nature of test [19]: p53 small molecule agonists, cell-based qHTS assay (AID 1963582; active = well fitted activation curve with a large enough effect in the signal ratio in the repeat runs, not every such curve was filed as active; the % refers to the signal ratio). The method, boiled down: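 After plating, p53RE-bla cells sat 5 h in the incubator; compounds or DMSO vehicle were pinned in; a 16 h incubation at 37 C followed; FRET substrate was added and, 2 h later at RT, fluorescence was measured.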
In test [20] the target is Beta-2 adrenergic receptor (Homo sapiens) (UniProt P07550). Put plainly: Adrenergic beta2 receptor (ADRB2) small molecule agonists, cell-based qHTS assay (AID 1963593).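 Note: CHO cells stably overexpressing human ADRB2.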 The method, boiled down:
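CHO cells stably over-expressing ADRB2 were plated overnight at 37C, then dosed with compounds plus a stimulation mix containing 100uM IBMX and 25uM Ro-20-1724 for 0.5hr at room temperature. cAMP was measured by HTRF competition, 1hr.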

Sequence of Beta-2 adrenergic receptor (Homo sapiens) (P07550 whole entry, looked up): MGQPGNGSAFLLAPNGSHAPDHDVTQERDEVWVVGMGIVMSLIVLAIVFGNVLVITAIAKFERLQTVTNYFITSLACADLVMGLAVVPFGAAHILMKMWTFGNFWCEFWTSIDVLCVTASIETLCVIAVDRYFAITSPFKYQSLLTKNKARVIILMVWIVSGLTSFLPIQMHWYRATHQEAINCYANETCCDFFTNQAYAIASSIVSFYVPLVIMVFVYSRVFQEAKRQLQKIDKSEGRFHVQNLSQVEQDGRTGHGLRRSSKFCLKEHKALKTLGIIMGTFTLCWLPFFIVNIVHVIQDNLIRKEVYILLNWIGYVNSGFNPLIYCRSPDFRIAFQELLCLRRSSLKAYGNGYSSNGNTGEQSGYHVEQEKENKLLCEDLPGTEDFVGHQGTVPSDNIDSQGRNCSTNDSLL
Sequence of Muscarinic acetylcholine receptor M1 (Homo sapiens) (P11229 whole entry, looked up): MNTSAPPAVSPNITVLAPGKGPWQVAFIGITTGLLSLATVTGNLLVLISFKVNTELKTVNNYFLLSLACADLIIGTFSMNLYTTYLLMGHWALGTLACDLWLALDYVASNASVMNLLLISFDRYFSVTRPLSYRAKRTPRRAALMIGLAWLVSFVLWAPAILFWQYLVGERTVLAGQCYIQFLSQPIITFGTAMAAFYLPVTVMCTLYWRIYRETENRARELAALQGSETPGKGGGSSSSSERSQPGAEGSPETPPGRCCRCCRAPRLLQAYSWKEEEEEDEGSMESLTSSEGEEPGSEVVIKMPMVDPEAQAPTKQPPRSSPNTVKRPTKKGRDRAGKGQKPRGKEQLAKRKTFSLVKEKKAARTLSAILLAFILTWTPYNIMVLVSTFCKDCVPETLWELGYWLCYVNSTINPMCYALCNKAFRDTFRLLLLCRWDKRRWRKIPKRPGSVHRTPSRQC
Sequence of Gonadotropin-releasing hormone receptor (Homo sapiens) (P30968 whole entry, looked up): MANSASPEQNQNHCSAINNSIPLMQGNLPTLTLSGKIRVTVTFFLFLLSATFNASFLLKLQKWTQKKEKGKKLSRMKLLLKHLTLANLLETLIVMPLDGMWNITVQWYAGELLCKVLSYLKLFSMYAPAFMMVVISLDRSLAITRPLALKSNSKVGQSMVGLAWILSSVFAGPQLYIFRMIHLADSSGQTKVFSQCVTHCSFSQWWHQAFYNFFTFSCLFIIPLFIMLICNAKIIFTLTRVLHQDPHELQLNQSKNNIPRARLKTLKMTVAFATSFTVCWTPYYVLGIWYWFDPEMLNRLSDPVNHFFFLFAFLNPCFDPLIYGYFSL
Sequence of D(2) dopamine receptor (Homo sapiens) (P14416 whole entry, looked up): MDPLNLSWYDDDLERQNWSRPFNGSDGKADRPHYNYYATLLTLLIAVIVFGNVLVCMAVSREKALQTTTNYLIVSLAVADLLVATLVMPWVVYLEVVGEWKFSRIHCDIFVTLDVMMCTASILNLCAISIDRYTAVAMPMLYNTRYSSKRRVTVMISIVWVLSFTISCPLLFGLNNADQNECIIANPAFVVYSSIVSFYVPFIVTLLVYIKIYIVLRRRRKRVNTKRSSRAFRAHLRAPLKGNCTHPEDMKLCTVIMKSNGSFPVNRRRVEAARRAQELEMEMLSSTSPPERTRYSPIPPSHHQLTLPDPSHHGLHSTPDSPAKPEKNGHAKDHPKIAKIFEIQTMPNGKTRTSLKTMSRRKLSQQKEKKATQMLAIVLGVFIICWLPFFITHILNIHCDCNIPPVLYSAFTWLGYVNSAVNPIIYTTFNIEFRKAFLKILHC

On to `CCNc1nc(NC(C)C)nc(SC)n1`, for which the Potency result in test [1], in [2], in [3], in test [4], in test [5] and in [6] was “inactive” each time. The Potency result in test [7], in [8], in test [9], in test [10], in test [11] and in test [12] was “inactive” in each case. The Potency result in test [13], in test [14], in test [15] and in test [16] was “inactive” each time.

Take `Nc1ccc(Br)cc1`: the Potency entry in test [1], in [3], in test [4], in [17], in [6] and in test [7] was “inactive” throughout. Besides, the Potency result in test [18], in test [19], in [8], in [9], in test [10] and in test [11] was “inactive” each time. The Potency result in [12], in test [15] and in test [16] was “inactive” in each case. Also, the Potency in [2] is 68.5 µM (active) and inactive.

As to `CN1CSC(=S)N(C)C1`, the Potency in test [1] was 2.72 µM (active); in test [2], 1.21 µM (active) and 2.43 µM (active); in test [7], 20.3 µM (active). Moreover, the Potency result in test [3], in [4], in test [17], in test [6], in [18] and in [8] was “inactive” throughout. For the same compound, the Potency result in test [9], in test [10], in [11], in test [12], in test [14] and in test [15] was “inactive” in each case. Besides, the Potency entry in test [16] is “inactive”.

With `CCOP(=S)(OCC)SCSC(C)(C)C`, the Potency entry in test [1], in test [2], in [3], in test [4], in [5] and in test [6] was “inactive” each time. Moreover, the Potency entry in test [19], in test [9], in test [10], in test [11], in test [13] and in test [14] was “inactive” in each case. For the same compound, the Potency entry in [15] and in [16] was “inactive” each time.

For `CNC(=O)Oc1ccccc1C1OCCO1`, the Potency result in [1], in [2], in test [3], in test [4], in test [17] and in test [6] was “inactive” in each case. Moreover, the Potency result in [7], in [18], in [19], in test [8], in test [9] and in test [11] was “inactive” throughout. For the same compound, the Potency entry in test [12], in test [13], in test [14], in test [20], in [15] and in [16] was “inactive” in each case.

For the compound `CCOP(OCC)OCC`, the Potency result in [1], in test [2], in test [3], in test [4], in [17] and in test [6] was “inactive” in each case. The Potency entry in test [7], in test [18], in test [19], in [8], in test [9] and in test [10] was “inactive” throughout. Moreover, the Potency entry in test [11], in [12], in [13], in test [14], in [15] and in test [16] was “inactive” in each case.

As to `CCOC(=O)c1cncn1C(C)c1ccccc1` (stereo not drawn), the Potency entry in test [1], in [2], in test [3], in test [4], in test [17] and in test [6] was “inactive” throughout. In addition, the Potency entry in [7], in [18], in [19], in [8], in test [9] and in test [10] was “inactive” in each case. The Potency result in test [11], in [12], in test [13], in [14], in [20] and in test [15] was “inactive” in each case.

Turning to `O=S(=O)(O)C(F)(F)C(F)(F)C(F)(F)C(F)(F)C(F)(F)C(F)(F)F`, the Potency result in test [1], in test [2], in [3], in test [4], in test [17] and in test [6] was “inactive” in each case. In addition, the Potency result in test [7], in [18], in test [19], in [8], in test [9] and in test [10] was “inactive” throughout. In addition, the Potency result in test [11], in test [12], in test [13], in test [15] and in test [16] was “inactive” each time.
